From PubChem BioAssay
This is a sample that favours compounds with a hit; in the whole collection about 19% have one here.
TDP1 cell noCPT – qHTS for Inhibitors of human tyrosyl-DNA phosphodiesterase 1 (TDP1): qHTS in cells in absence of CPT; DT40 Tdp1-/- hTDP1 cells, no CPT, ATP luminescence, 48 h; Potency, µM (top dose mostly 46.2 µM), for the others: top-dose activity change, negative = growth inhibition, actives largely listed as inhibitors; 420,000 tested, 15% active; AID 686978, 2013; also: potency is read from the fitted curve at half-maximal effect; nearly all actives have a fitted effect of over 55% in size
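DT40 Tdp1-/-;hTDP1 cells, no CPT (DMSO vehicle only), 400 cells/well; compounds pin-transferred; ≥48 hr, 37 °C; CellTiter-Glo 30 min RT dark, luminescence read.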
IL-1B inflam inh – inhibitors of inflammasome signaling (IL-1 beta secretion). THP-1 LPS/ATP IL-1B secretion, AlphaLISA, 16 h; stronger effect = lower value. activity change, % at 57.5 µM. 360,000 tested, 4.7% active. AID 743279; in the data active = activity change below about -50%; inconclusive = mostly about -30% to -49%
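THP-1 cells pretreated 1 hr with compounds (up to 57.5 uM final), then stimulated with LPS (250 ng/mL final) plus ATP (1.25 mM final); secreted IL-1B measured by AlphaLISA after 16 hr, decreased signal indicating inhibition.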
HT1080 IDH1KD tx – HT-1080 IDH1 knockdown cell toxicity (counter line); HT-1080 IDH1 knockdown viability, ATP luminescence, 48 h; Potency, µM (top dose mostly 46.1 µM), without a hit: at the top dose activity, negative = toxicity, most hits filed as cytotoxic; 360,000 tested, 2% active; AID 686971;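 also: potency is read from the fitted curve at half-maximal effect; 0% = DMSO wells and -100% = cell-free medium wells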
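Knockdown cells (IDH1KD HT-1080) received compounds 2 h after plating at 750 cells/well and were kept 48 h at 37 °C in 5% FBS RPMI. A CellTiter-Glo luminescence read gave % activity for curve fitting.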
HT1080NT lethal – kills 2HG-producing HT-1080-NT fibrosarcoma cells; HT-1080-NT fibrosarcoma viability, CellTiter-Glo ATP luminescence, 48 h; 360,000 tested, 1.6% active; Potency, µM (series often up to 46.1 µM), for inactives: top-dose activity, negative = less viability, usual class: cytotoxic; AID 686970;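 also: NT is the 2HG producing partner of a matched IDH1 knockdown line; potency is read from the fitted curve at half-maximal effect; 0% = DMSO-treated cells and -100% = media-only wells without cells; nearly all actives have a fitted effect of over 55% in size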
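Viability by CellTiter-Glo luminescence after 48 h compound exposure at 37C of HT-1080-NT cells (750/well, RPMI, 5% FBS). % activity scaled between DMSO wells and medium-only wells, then curve-fitted and categorized by curve class.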
uPA surface inh – blocks generation of uPA at the cell surface | Potency, µM (top dose mostly 38.3 µM), without a hit: at the top dose activity change, negative = inhibition, usual class: inhibitors | cell surface uPA generation assay, qHTS | 330,000 tested, 0.31% active; active = well fitted inhibition curve with a large enough effect; inconclusive = small, poorly fitted or top-dose-only effect; inactive = no such curve, though single readings can be large or run the other way; tested in mouse RAW 264.7 cells; also: potency is read from the fitted curve at half-maximal effect; nearly all actives have a fitted effect of over 55% in size
DT40 TDP1 CPT – DT40-hTDP1 cell growth loss with CPT; 420,000 tested, 12% active; Potency, µM (titrated, usually from 46.2 µM), inactives show at the highest dose activity change, negative = growth inhibition, most hits filed as inhibitors; chicken DT40 Tdp1-/-;hTDP1 cells + 20 nM CPT, ATP luminescence, 48 h; AID 686979; also: potency is read from the fitted curve at half-maximal effect; nearly all actives have a fitted effect of over 55% in size
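Chicken DT40 Tdp1-/- cells stably complemented with human TDP1 were seeded at 400 cells/well in medium containing 20 nM camptothecin, exposed to pin-transferred compounds, and grown at 37 °C for at least 48 hr. Viability was read as ATP luminescence.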
The depositor's hits bear a star; i = inactive; ? = inconclusive; · = no result given; ! = not confirmed by another sample. Unless noted, calls follow the shape of the dose curve; as a rule, active = well fitted curve in the direction sought with a large enough effect; inconclusive = small, poorly fitted or top-dose-only effect, or another doubt; inactive = no such curve, though single readings can be large; an effect the other way counts as inactive or inconclusive. Unless noted, % is scaled to controls: 0 for no effect and ±100 for the full control effect.

SMILES | TDP1 cell noCPT | IL-1B inflam inh | HT1080 IDH1KD tx | HT1080NT lethal | uPA surface inh | DT40 TDP1 CPT
Cc1cccc(N2CCN(C(=S)Nc3ccc4nc5n(c(=O)c4c3)CCCCC5)CC2)c1C | 21µM* | 8 | -6% | -6% | -14% | ?
CCOC(=O)c1c(C)n(C)c2cc(Br)c(O)c(O)c12 | ? | 0 | -1% | -8% | -24% | -28%
Cc1cc(NS(=O)(=O)c2ccc(NC(=O)COc3ccc(Br)cc3)cc2)nc(C)n1 | ? | 24 | 0% | 2% | -9% | 15µM*
CCn1c(C(=O)NCCc2ccc(OC)c(OC)c2)cc2sc(Cl)cc21 | 12µM* | · | · | · | · | 18µM*
COc1ccc(-c2cnc3c(NC=O)cc(-c4ccccc4)cn23)cc1OC | 0.92µM* | -14 | ? | ? | · | 0.92µM*
CCc1ccc(S(=O)(=O)c2cn(CC)c3cc(N4CCOCC4)c(F)cc3c2=O)cc1 | ? | · | · | · | · | 15µM*
CCOCCC(=O)Nc1ccc2c(c1)c(=O)n(C)n2CC=C(C)C | 2.9µM* | -13 | ? | ? | · | 5.2µM*
Cc1nc(CN2CCN(Cc3nc(C(c4ccccc4)c4ccccc4)no3)CC2)cs1 | 10µM* | -8 | 3% | -14% | -3% | 7.3µM*
CCCc1cc(-c2n[nH]c(=S)n2CC(C)C)cs1 | 21µM* | 5 | -9% | -14% | 5% | ?
O=C(/C=C/[C@H]1O[C@@H](n2ccc(=O)[nH]c2=O)[C@H](O)[C@@H]1O)N[C@@H](Cc1ccccc1)C(=O)O | 17% | 0 | 11% | 17% | · | 7%
O=C(Nc1ccc(S(=O)(=O)N2CCOCC2)cc1)C1CCN(S(=O)(=O)c2ccccc2)CC1 | 16µM* | 2 | -15% | -13% | 11% | ?
O=C(Cn1cc[n+](CC(=O)c2ccccc2)c1)c1ccccc1 | 4.1µM* | -21 | 4% | 6% | -2% | 8.2µM*
COc1ccc(-c2noc(N3CCC(C(=O)N(C)c4cc(Cl)ccc4OC)CC3)n2)cc1 | ? | · | · | · | · | 16µM*
O=C(NCc1ccco1)c1ccc(S(=O)(=O)N2CCCc3ccccc32)cc1 | -27% | 6 | ? | ? | -30% | -20%
Cc1ncc(CO)c2cc(C(=O)Nc3ccccc3Cl)c(=Nc3cccc(C(N)=O)c3)oc12 | -4% | 16 | 0% | 1% | 7% | -14%
Clc1ccc2nc(N3CCN(c4ccccc4)CC3)sc2c1 | -19% | 8 | 11% | 24% | -3% | -20%
CCN(CC)c1ccc(SS(=O)(=O)O)cc1 | -28% | -71*! | 14% | 1% | -3% | -9%
O=C(Cn1c(=O)oc2ccccc21)Nc1ccccc1C(F)(F)F | 6.5µM* | 16 | -2% | 0% | 1% | ?
COc1ccc(CN2CCN(C(=O)CC(C)C)CC2)cc1Br | ? | 18 | 9% | 24% | -21% | -2%
CCc1nc(SCC(=O)NC2CCCC2)c2c(=O)n(C)c(=O)n(C)c2n1 | -9% | 6 | 0% | 5% | 0% | 3%
Cc1ccc(CNC(=O)C2CC3Cn4c(nc5cc6ccccc6cc54)C3N2C)o1 (configuration not stated) | ? | 19 | -3% | 2% | 14% | 18µM*
Cc1nnsc1S(=O)c1ccc(Cl)c(Cl)c1 (configuration not stated) | 15µM* | -62* | ? | ? | -8% | 10µM*
Cc1cccc(-n2ccnc2SCC(=O)Nc2ccc3c(c2)OCCO3)c1 | ? | -26 | 5% | 12% | 2% | ?
O=C(Oc1cccc2c(O)cccc12)c1ccco1 | 12µM* | 26 | -22% | -7% | 1% | 21µM*
Cc1ccc(C)c(Nc2nc3c(S(=O)(=O)c4ccc(C(C)C)cc4)nnn3c3ccsc23)c1 | 21µM* | · | · | · | · | 15µM*
SMILES | TDP1 cell noCPT | IL-1B inflam inh | HT1080 IDH1KD tx | HT1080NT lethal | uPA surface inh | DT40 TDP1 CPT
O=C1C(Cl)=C(NCc2cccnc2)C(=O)c2ccccc21 | 8.2µM* | -101* | ? | 18µM* | -11% | 13µM*
CC1CCN(C(=O)C2CCN(S(=O)(=O)c3cc(Cl)ccc3Cl)CC2)CC1 | 21µM* | -66* | -1% | 3% | -1% | ?
Cc1ccc(NC(=O)NNC(=O)Cn2nc(-c3ccccc3)c(-c3ccccc3)c(C#N)c2=O)cc1 | ? | 74 | 5.2µM* | 4.6µM* | -17% | ?
CCCn1nc(NS(=O)(=O)c2cccc3nonc23)c2cc3cccc(C)c3nc21 | -28% | 13 | -2% | -25% | 7% | -24%
Cc1cc(NC(=O)CN2CCOCC2)n(-c2ccccc2)n1 | -7% | -2 | 17% | 15% | 0% | 2%
CCOC(=O)C1=C(O)C(=O)N(Cc2ccccc2)CC1 | -10% | 10 | 9% | 4% | 1% | -6%
Nc1ccc2c(c1)C(=NO)c1cc([N+](=O)[O-])ccc1-2 | 2.1µM* | -73* | ? | -16% | -8% | 0.58µM*
CCOC(=O)C1=CCC(c2cccs2)N(S(=O)(=O)c2ccc(C)cc2)C1 (configuration not stated) | ? | 11 | ? | ? | · | ?
Cc1ccc(OC(=O)c2cc(-c3ccccc3)nc3ccc(C)cc23)cc1 | -1% | · | · | · | · | 0%
Clc1ccc2nc(-c3ccc(Br)o3)c(Nc3ccc4c(c3)OCCO4)n2c1 | ? | · | · | · | · | 21µM*
C#CCn1c(C2CC(=O)N(c3ccc(OC)cc3)C2)nc2ccccc21 (configuration not stated) | -16% | · | · | · | · | -4%
COc1ccccc1CNC(=O)CCc1c(C)nn(-c2ccc(N3CCOCC3)nn2)c1C | -10% | · | · | · | · | -18%
COCC(=O)Nc1cc(C(=O)N2CCc3c(Cl)cccc3C2)c2c(c1)nc(-c1ccncc1)n2C | 3% | · | · | · | · | 4%
CN(CCCNC(=O)c1ccccc1F)CCCNC(=O)c1ccccc1F | 3% | 7 | 5% | 8% | 25% | 7%
Cc1nc(SCc2cc(=O)c3cccc(F)c3[nH]2)n[nH]1 | -21% | · | · | · | · | -23%
O=C(/C=C/c1ccc2c(c1)OCO2)c1cccs1 | 6µM* | · | · | · | · | 3.3µM*
